In PubChem BioAssay:
Values joined by “and” are separate entries in the source; they are usually repeats but may differ in a detail not shown here. Equal values may be shown once. Active and inactive are the calls of the source.

How the values were obtained:
[1] = tested on: Plasmodium falciparum Sir2 (PF13_0152, Sir2A); test: pfSir2 binders on small-molecule microarrays, primary screen, biochemical, small-molecule microarray, 635 nm fluorescence (AID 1098); settings: small-molecule microarray binding, fluorescence 635 nm; higher = more signal;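 further: score merges spot fluorescence intensity with its signal-to-noise ratio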
[2] = small-molecule microarray binders of probe aDKK1, primary screen, biochemical, biotinylated probe, 635/667 nm fluorescence (AID 1099); settings: higher = more signal;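 further: score merges 667nm spot fluorescence with signal to noise across triplicate slides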
[3] = small-molecule microarray binders of probe aCHRDL2, primary screen, biochemical, biotinylated probe, 635/667 nm fluorescence (AID 1100); settings: higher = more signal
[4] = splicing luciferase reporter signal modulators, primary screen, spliceosome inhibition project, cell-based, HEK293, splice +/- reporter (AID 1101); settings: luminescence, 24 h, higher = more signal, called active from +8 up or from −8 down;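 further: HEK293 cells carrying a splicing-competent luciferase reporter gene; test concentration not given here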
[5] = target: Fibroblast growth factor 10 (Homo sapiens) (UniProt O15520); test: FGF10 binders on small-molecule microarrays, primary screen, biochemical, small-molecule microarray, 635 nm fluorescence (AID 1102); settings: FGF10 binding, fluorescence 635 nm, higher = more signal
[6] = tested on: glycogen synthase kinase-3 (GSK3A per assay name; protocol says GSK3B); test: GSK3 binders on small-molecule microarrays, primary screen, biochemical, small-molecule microarray, 635 nm fluorescence, GSK3A (AID 1103); settings: small-molecule microarray binding, fluorescence 635 nm; higher = more signal; further: the record names both GSK3A and GSK3B
[7] = target: Epidermal growth factor receptor (Homo sapiens) (UniProt P00533); test: EGFR binders on small-molecule microarrays, primary screen, biochemical, small-molecule microarray, 635 nm fluorescence (AID 1104); settings: EGFR binding, higher = more signal;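 further: score merges 667 nm emission intensity with spot signal to noise over triplicate slides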
[8] = target: Follistatin-related protein 3 (Homo sapiens) (UniProt O95633); test: FSTL3 binders on small-molecule microarrays, primary screen, biochemical, small-molecule microarray, 635 nm fluorescence (AID 1105); settings: FSTL3 binding, higher = more signal;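 further: score merges emission near 667 nm and signal to noise per printed spot across three slides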
[9] = target: Dickkopf-related protein 1 (Homo sapiens) (UniProt O94907); test: DKK1 binders on small-molecule microarrays, primary screen, biochemical, small-molecule microarray, 635 nm fluorescence scan (AID 1106); settings: DKK1 binding, higher = more signal;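 further: score merges emission near 667 nm with signal to noise over three replicate slides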
[10] = tested on: Inhibin beta A chain (activin A); test: INHBA (activin A) binders on microarrays, primary screen, biochemical, small-molecule microarray, 635 nm fluorescence scan (AID 1107); settings: small-molecule microarray binding, higher = more signal;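 further: mouse activin A protein probed at 4.33 µg/mL on printed slides; score merges bound-protein fluorescence near 667 nm with spot signal-to-noise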
[11] = tested on: Human papillomavirus type 1a protein E7 (residues 44-93); test: HPV1a E7 fragment binders on microarrays, primary screen, biochemical, small-molecule microarray, residues 44-93, 635 nm fluorescence (AID 1108); settings: small-molecule microarray binding, fluorescence 635 nm; higher = more signal;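 further: E7 fragment applied at 1 µg/mL in TBST for 1 h at 4 C; score combines spot fluorescence with its signal to noise ratio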
[12] = modulators of HCV replicon luciferase signal, primary screen, HCV replication inhibitor project, Huh7 cells, luciferase reporter (AID 1109); settings: 48 h, higher = more signal;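 further: huh7 hepatoma cells harbouring a luciferase neomycin HCV replicon reporter; luciferase luminescence as measure of HCV replicon replication; test concentration not given here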
[13] = target: Left-right determination factor 2 (Homo sapiens) (UniProt O00292); test: LEFTY2 binders on small-molecule microarrays, primary screen, biochemical, small-molecule microarray, 635 nm fluorescence scan (AID 1110); settings: LEFTY2 binding, higher = more signal
[14] = target: Calmodulin-1 (Homo sapiens) (UniProt P0DP23); test: CALM1 binders on microarrays, EGTA buffer, profiling panel, biochemical, small-molecule microarray, Cy5-labelled CALM1 (AID 1111); settings: Cy5-CALM1 binding fluorescence, higher = more signal;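 further: labelled calmodulin applied in Tris saline Tween buffer holding calcium plus EGTA and DTT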
[15] = target: Calmodulin-1 (Homo sapiens) (UniProt P0DP23); test: calcium-bound CALM1 binders on microarrays, profiling panel, artefact control for SMM control-protein annotation, biochemical, small-molecule microarray, Cy5-labelled CALM1, plus calcium (AID 1112); settings: Cy5-CALM1 binding fluorescence, higher = more signal;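 further: score merges spot fluorescence with signal to noise from triplicate slides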
[16] = small-molecule microarray binders of probe aWnt5a, primary screen, biochemical, biotinylated probe, 635/667 nm fluorescence (AID 1113); settings: higher = more signal;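 further: score merges 667 nm fluorescence intensity with signal-to-noise per printed feature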
[17] = small-molecule microarray binders of probe aShh, primary screen, biochemical, biotinylated probe, 635/667 nm fluorescence (AID 1114); settings: higher = more signal;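 further: probe is biotin-labelled aShh protein from a stem cell growth factor screen; measures binding of labelled protein to compounds printed on the slide; score merges feature fluorescence at 667 nm with signal-to-noise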
[18] = small-molecule microarray binders of probe aNog, primary screen, biochemical, biotinylated probe, 635/667 nm fluorescence (AID 1115); settings: higher = more signal;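 further: probe is biotinylated aNog protein used at 0.15 µg/mL for 1 h at 4 C; z-score combines 667 nm fluorescence of each spot with its signal to noise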
[19] = target: Torsin-1A-interacting protein 1 (Homo sapiens) (UniProt Q5JTV8); test: LAP1 binders from COS7 cell lysate, primary screen, small-molecule microarray, 635/667 nm fluorescence (AID 1116); settings: COS7-hLAP1 lysate binding, 635 nm fluorescence, higher = more signal
[20] = target: Alpha-bungarotoxin (Bungarus multicinctus) (UniProt P60615); test: alpha-bungarotoxin binders on microarray, profiling panel, artefact control for SMM control protein annotation, biochemical, small-molecule microarray, Alexa647 label, 635/667 nm fluorescence (AID 1117); settings: alpha-BTX-A647 binding fluorescence, higher = more signal
Chain of Alpha-bungarotoxin (Bungarus multicinctus) (P60615 whole entry, looked up): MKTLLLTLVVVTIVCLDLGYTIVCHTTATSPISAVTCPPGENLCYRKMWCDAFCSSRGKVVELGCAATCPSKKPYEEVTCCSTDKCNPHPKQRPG

Chain of Left-right determination factor 2 (Homo sapiens) (O00292 whole entry, looked up): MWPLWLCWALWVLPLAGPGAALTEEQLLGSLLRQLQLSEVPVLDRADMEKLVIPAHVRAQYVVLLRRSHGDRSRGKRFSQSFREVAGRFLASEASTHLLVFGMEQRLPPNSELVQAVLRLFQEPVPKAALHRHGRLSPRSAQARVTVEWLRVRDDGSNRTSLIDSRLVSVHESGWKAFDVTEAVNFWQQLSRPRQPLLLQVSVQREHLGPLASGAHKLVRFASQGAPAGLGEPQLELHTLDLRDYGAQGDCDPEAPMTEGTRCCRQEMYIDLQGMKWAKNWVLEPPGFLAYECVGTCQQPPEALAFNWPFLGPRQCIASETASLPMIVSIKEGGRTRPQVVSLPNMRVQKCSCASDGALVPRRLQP
Chain of Dickkopf-related protein 1 (Homo sapiens) (O94907 whole entry, looked up): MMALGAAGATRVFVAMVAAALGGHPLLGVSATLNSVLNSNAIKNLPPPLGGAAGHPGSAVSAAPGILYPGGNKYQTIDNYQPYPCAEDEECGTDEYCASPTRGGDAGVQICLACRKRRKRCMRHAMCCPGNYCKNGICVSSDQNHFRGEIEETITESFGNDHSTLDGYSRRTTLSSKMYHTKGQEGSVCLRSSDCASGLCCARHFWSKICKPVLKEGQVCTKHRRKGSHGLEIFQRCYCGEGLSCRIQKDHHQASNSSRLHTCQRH
Chain of Fibroblast growth factor 10 (Homo sapiens) (O15520 whole entry, looked up): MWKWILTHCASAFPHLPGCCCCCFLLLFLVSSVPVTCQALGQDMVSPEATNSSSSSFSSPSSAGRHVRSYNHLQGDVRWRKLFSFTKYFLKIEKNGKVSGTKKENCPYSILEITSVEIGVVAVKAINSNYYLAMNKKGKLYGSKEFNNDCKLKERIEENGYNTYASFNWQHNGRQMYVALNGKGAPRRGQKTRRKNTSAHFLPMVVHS
Chain of Follistatin-related protein 3 (Homo sapiens) (O95633 whole entry, looked up): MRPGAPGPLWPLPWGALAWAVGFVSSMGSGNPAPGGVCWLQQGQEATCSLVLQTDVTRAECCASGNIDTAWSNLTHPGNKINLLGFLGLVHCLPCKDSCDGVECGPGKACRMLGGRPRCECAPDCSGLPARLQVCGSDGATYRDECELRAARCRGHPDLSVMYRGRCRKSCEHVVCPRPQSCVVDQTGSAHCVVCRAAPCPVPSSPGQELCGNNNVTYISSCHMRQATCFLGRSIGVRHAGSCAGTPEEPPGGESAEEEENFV
Chain of Torsin-1A-interacting protein 1 (Homo sapiens) (Q5JTV8 whole entry, looked up): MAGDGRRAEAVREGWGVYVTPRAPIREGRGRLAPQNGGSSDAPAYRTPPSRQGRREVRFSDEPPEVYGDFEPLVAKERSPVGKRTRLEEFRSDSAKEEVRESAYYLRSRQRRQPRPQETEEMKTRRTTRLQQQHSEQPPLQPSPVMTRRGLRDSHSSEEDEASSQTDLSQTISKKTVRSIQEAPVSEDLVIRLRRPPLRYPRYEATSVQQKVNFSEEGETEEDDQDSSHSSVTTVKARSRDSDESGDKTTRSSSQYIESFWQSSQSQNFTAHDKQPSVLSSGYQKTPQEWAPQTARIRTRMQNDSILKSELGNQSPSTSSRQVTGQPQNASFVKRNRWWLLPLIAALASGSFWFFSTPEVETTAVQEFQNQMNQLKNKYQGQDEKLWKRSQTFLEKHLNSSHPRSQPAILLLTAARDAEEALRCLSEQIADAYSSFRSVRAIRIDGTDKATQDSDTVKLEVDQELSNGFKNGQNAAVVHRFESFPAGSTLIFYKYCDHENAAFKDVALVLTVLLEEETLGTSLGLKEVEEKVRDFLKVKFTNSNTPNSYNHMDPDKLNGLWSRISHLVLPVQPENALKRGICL
Chain of Epidermal growth factor receptor (Homo sapiens) (P00533 whole entry, looked up): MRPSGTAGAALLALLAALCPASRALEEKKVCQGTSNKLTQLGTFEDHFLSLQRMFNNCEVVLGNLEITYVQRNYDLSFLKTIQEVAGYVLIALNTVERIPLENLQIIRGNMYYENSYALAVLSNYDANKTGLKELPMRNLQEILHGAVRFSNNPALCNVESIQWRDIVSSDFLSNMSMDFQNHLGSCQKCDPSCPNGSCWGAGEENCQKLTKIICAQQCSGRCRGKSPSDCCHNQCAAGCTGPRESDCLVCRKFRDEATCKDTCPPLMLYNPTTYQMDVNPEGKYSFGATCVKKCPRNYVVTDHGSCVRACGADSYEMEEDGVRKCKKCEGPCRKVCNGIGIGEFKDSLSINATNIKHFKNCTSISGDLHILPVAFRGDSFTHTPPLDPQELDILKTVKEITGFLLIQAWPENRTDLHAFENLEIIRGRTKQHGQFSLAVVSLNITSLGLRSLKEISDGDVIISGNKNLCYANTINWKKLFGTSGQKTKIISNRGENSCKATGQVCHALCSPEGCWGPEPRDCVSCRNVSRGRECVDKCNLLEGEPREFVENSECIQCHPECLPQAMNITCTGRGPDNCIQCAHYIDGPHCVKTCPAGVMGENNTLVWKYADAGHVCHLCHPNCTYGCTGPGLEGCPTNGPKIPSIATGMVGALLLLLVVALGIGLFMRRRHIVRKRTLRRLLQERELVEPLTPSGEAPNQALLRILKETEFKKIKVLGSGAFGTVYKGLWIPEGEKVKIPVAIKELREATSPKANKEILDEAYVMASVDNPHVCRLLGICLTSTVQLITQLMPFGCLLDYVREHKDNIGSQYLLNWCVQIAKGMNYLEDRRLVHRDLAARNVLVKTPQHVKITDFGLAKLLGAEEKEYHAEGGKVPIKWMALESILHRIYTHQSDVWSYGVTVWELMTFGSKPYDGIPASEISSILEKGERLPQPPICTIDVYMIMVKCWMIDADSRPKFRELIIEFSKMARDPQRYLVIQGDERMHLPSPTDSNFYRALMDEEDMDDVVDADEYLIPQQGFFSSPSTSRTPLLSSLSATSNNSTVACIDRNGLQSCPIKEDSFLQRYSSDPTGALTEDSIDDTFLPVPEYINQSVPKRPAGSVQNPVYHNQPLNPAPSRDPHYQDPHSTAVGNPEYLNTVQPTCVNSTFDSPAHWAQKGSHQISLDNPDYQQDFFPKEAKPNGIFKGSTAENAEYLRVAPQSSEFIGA

SMILES	composite z-score [1]	composite z-score [2]	composite z-score [3]	z-score [4]	composite z-score [5]	composite z-score [6]	composite z-score [7]	composite z-score [8]	composite z-score [9]	composite z-score [10]	composite z-score [11]	z-score [12]	composite z-score [13]	composite z-score [14]	composite z-score [15]	composite z-score [16]	composite z-score [17]	composite z-score [18]	composite z-score [19]	composite z-score [20]
C[N+](C)(C)CCCCCCNC(=O)[C@H]1C[C@H]2C(=O)N[C@@H](CCCC[N+](C)(C)C)C(=O)N2[C@H]1c1cccc(OCCO)c1	1.73 and 1.42	-0.0501 and 1.08	-0.148 and 0.62	-0.159 (inactive) and 0.257 (inactive)	1.2 and 0.913	0.898 and 0.613	0.111 and 0.558	1.44 and 0.262	1.34 and 1.55	0.589 and 1.36	0.519 and 0.362	1.38 and 1.18	1.35 and 1.04	-0.742 and -0.31	-0.458 and 0.0972	-0.0981 and -0.0478	-0.291 and -0.167	-0.0855 and 0.304	0.953 and 0.544	0.433 and -0.3
C[C@@H](ON=C1[C@H]2CCn3c(=O)n(-c4ccccc4)c(=O)n3[C@H]2[C@H](O)[C@@H]2O[C@H]12)c1cn([C@H](CO)Cc2ccccc2)nn1	0.494	-0.173	-0.569	0.211 (inactive)	0.416	0.438	0.419	0.572	0.462	-0.0477	0.46	-3.71	0.605	0.0208	-0.549	-0.148	-0.358	-0.364	-0.0609	0.24
C=CCN(Cc1ccccc1)C(=O)C1N(C(C)(C)CO)C(=O)C2C(C(=O)O)C3C=CC21O3 (stereo not given)	0.107 and 0.29	-0.135 and -0.486	0.708 and 0.849	0.0525 (inactive) and 0.382 (inactive)	-1.46 and -2	-0.767 and -1.51	-2.64 and -1.86	-1.45 and -1.73	-2.3 and -1.58	-4.6 and -2.88	-1.71 and -2.2	-1.39 and 0.81	-2.75 and -1.49	-0.23 and -0.697	1.19 and 0.132	-0.202 and -0.224	-0.138 and -0.206	0.196 and -0.47	0.148 and -1.17	-2.89 and -1.25
COC(=O)C1=C(C)N(Cc2ccccc2)C2=C(C(C)=O)C[C@@](O)(C(=O)OC)C(=O)N2[C@@H]1c1ccccc1	1.58 and 0.326	-0.301 and -0.205	-0.764 and -0.229	-0.805 (inactive) and -0.873 (inactive)	0.988 and 0.0571	0.74 and -0.0162	0.381 and 0.348	0.869 and 0.521	0.801 and 0.478	0.522 and 1.28	0.594 and -0.54	-0.347 and 1.11	0.85 and 0.187	-1 and -0.501	-1.13 and -0.338	-0.0512 and -0.18	0.0465 and 0.0121	0.127 and -0.247	0.974 and -0.069	-0.634 and 0.42
